# Test results from PubChem BioAssay AID485297 (National Center for Advancing Translational Sciences (NCATS), 2010).
# In all, about 320,000 compounds went through this assay and about 9,100 (2.8%) were called active. Not shown: some 3% with an inconclusive outcome. What follows is part of a selection rich in actives, with near analogues and random picks from the rest. A number with no mark means an inactive call. The call rests on the fitted dose curve; in most records, active means well fitted activation curve with a large enough effect; inconclusive means small, poorly fitted or top-dose-only effect; inactive means no such curve, though single readings can be large or run the other way.
# Assay: qHTS Assay for Rab9 Promoter Activators; further: nearly all actives have a fitted effect of over 60% in size; on activation, negative = inhibition: % of control where 0% means no effect
# Details: Huh7 Rab9 promoter-luciferase reporter, luminescence, 24 h; series mostly up to 9.22 µM; activation, negative = inhibition: at the top concentration
# Method in brief: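 Using Huh7 cells stably transfected with Rab9 promoter–luciferase, compounds were incubated 24 h at 37 °C, 5% CO2; luciferase luminescence was read 10 min after reagent addition.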
# Potency means the concentration at half of the fitted maximal effect.
SMILES,"activation, negative = inhibition",Potency
Cc1cc(C(=O)COC(=O)CNC(=O)c2ccc(F)cc2)c(C)n1Cc1ccco1,,3160 nM (active)
O=C(CSCc1ccccc1)N1CCc2ccccc21,,1780 nM (active)
CC(=O)NC(=S)Nc1ccc(NC(=O)c2cccnc2)cc1,-0.126%,
COc1ccc(-c2cc(C(=O)NCCCn3ccnc3)no2)cc1,0.776%,
CC1CN(C(=S)SCC(=O)c2ccccc2)CC(C)O1 (centres undefined),17.3%,
Cc1cc(NC(=O)CSc2nnc(-c3ccc(Cl)s3)o2)no1,-1.01%,
O=C(Nc1cccc(NC(=O)c2ccco2)c1)c1cnccn1,3.39%,
Cc1ccc(Nc2nnc(SCC(=O)c3cc4ccccc4o3)s2)cc1C,4.96%,
CN(CC(=O)Nc1cccc(F)c1)C(=O)CC1CCCC1,0.609%,
O=C(Nc1ccccc1N1CCOCC1)c1ccncc1,-3.82%,
CC(OC(=O)CN1C(=O)c2ccccc2C1=O)C(=O)c1ccccc1 (centres undefined),-0.0549%,
O=C(CNS(=O)(=O)c1ccc2c(c1)OCCCO2)N1CCN(c2ccc(F)cc2)CC1,-6.68%,
C/C(=N\NC(=O)c1ccccc1F)c1ccccn1,,316 nM (active)
CCOC(=O)C1CCCN(C(=O)c2ccc(C)c(S(=O)(=O)N3CCCCC3)c2)C1 (centres undefined),-3.63%,
O=C(Nc1cccc(S(=O)(=O)Nc2ccc(Cl)cc2)c1)c1ccc2c(c1)OCCO2,-21.3%,
O=C(CSc1nc2ccccc2c(=O)n1CCCO)NC1CC1,1.65%,
CCOC(=O)N1CCC(NC(=O)c2cnn3ccccc23)CC1,1.89%,
O=C(NCCC1=CCCCC1)c1ccc(-n2cncn2)cc1,,3160 nM (active)
O=C(NCCSc1ccccc1)c1ccco1,,3550 nM (active)
Cc1ccc(-n2nc3ccc(NC(=O)/C=C/c4ccco4)cc3n2)cc1C,15.4%,
COC(=O)c1ccc(NC(=O)c2ccco2)cc1,,2820 nM (active)
Cn1c(SCC(=O)Nc2ccc(N3CCOCC3)cc2)nnc1C(F)(F)F,1.61%,

SMILES,"activation, negative = inhibition",Potency
CCCCc1ccc(NC(=S)NCCCN2CCOCC2)cc1,-8.13%,
CCc1ccc(NC(=O)N2CCc3ccccc3C2)cc1,,2240 nM (active)
CCCCc1nc2cc(C(=O)NCCc3cnn(C)c3)ccc2o1,21.1%,
NS(=O)(=O)c1ccc(CNC(=O)c2cccc(S(=O)(=O)N3CCc4ccccc43)c2)cc1,-5.28%,
O=C(NCc1ccncc1)c1cccc(NS(=O)(=O)c2ccc(F)c(F)c2)c1,-4.59%,
CCCOC1CCCN(C(=O)c2cc(COc3cncc(Cl)c3)on2)C1 (centres undefined),,1410 nM (active)
CCS(=O)(=O)Nc1ccc(C(=O)NCCSc2ccccc2)cc1,23.1%,
O=C(OCC(=O)N1CCc2ccccc21)C1CCCN1S(=O)(=O)c1ccc(Cl)cc1 (centres undefined),-5.54%,
Cc1ccc(-c2cc(C(=O)N/N=C/C=C/c3ccco3)c3ccccc3n2)cc1C,8.94%,
CC1CCN(S(=O)(=O)c2ccc3c(c2)n(C)c(=O)n3C)CC1,0.169%,
CCCCOC(=O)c1[nH]c(C)c(C(=O)OC)c1C,,2820 nM (active)
O=C(COC(=O)CNC(=O)C1CCCCC1)Nc1cccc(F)c1,1.46%,
O=C(COc1cccc(-n2cnnn2)c1)NCCC1=CCCCC1,-3.87%,
Cc1nc2ccc(NC(=O)C3CCCCC3)cc2s1,24.9%,
CN(c1ccccc1)S(=O)(=O)c1ccc(Cl)c(C(=O)NCCc2c[nH]c3ccccc23)c1,-1.2%,
CCC(=O)c1ccc(OCC(=O)Nc2ccc(N3CCCCC3)cc2)cc1,0.0254%,
OCCC1CN(Cc2cccn2-c2nccs2)CCN1CCc1ccccc1 (centres undefined),-10.8%,
O=C(c1ccc(F)cc1)n1cc(C(=S)N2CCOCC2)c2ccccc21,-0.854%,
Cn1ccc(NC(=O)Nc2ccc(Cl)cc2)n1,25.5%,
Cn1cc([N+](=O)[O-])c(C(=O)Nc2cnn(Cc3ccc(F)cc3)c2)n1,-0.795%,
O=C(COC(=O)CNC(=O)C1CCCCC1)NCc1ccccc1,0.266%,
CCN(CC(=O)Nc1c(F)cccc1F)C(=O)c1cnc(C)cn1,0.956%,

SMILES,"activation, negative = inhibition",Potency
COc1ccc2nc(N3CCN(C(=O)c4ccc([N+](=O)[O-])o4)CC3)sc2c1,26.3%,
O=C(COC(=O)C1CC2CCCC(C1)C2=O)NC(=O)c1ccccc1 (centres undefined),17.8%,
O=C(COC(=O)c1c(Cl)cccc1Cl)Nc1cccc(S(=O)(=O)NC2=NCCCCC2)c1,0.239%,
CC(C)CNC(=S)Nc1ccc(F)cc1,-7.72%,
Cc1cccc(-n2ncc(Cl)c(Cl)c2=O)c1,-53.7%,
COc1cc(NC(=O)c2cccs2)ccc1NC(=O)c1ccccc1Cl,1.49%,
O=C(NCc1ccc2c(c1)OCO2)c1ccc(Cl)s1,13%,
Cc1cccc(Nc2nnc(SCC(=O)c3c(N)n(C4CC4)c(=O)[nH]c3=O)s2)c1C,-5.09%,
COc1ccc(N(CCC(=O)NCCc2ccccc2)S(=O)(=O)c2ccc(C)cc2C)cc1,20.1%,
CC(C)c1ccc(/C=C/C(=O)NNC(=O)c2cccnc2)cc1,-7.13%,
COC(=O)c1ccc(N2CCOCC2)c(NC(=O)c2ccc3c(c2)OCCO3)c1,3.46%,
Cc1ccc(/C=C/C(=O)OCC(=O)Nc2cccnc2Cl)cc1,-2.71%,
CC(NS(=O)(=O)c1ccc(Cl)cc1)C(=O)Nc1ccc2c(c1)OCCO2 (centres undefined),5.09%,
Cc1ccc(C(CC(=O)O)NC(=O)c2ccc(S(=O)(=O)N3CCCC3)cc2)cc1 (centres undefined),-1.46%,
CCN(CC)CCCNC(=O)COc1ccc2oc3c(c2c1)CCCC3,1.01% [at 1.84 µM],
CSc1ccccc1C(=O)OCC(=O)N1CCN(C(C)=O)CC1,10.5%,
COc1ccc(NS(=O)(=O)c2cccc(C(=O)NCCc3ccc(S(N)(=O)=O)cc3)c2)cc1,-6.22%,
Nc1nc(COC(=O)CCC(=O)c2ccc(Cl)cc2)nc(Nc2ccccc2)n1,3.11%,
O=C(Nc1ccc2ccccc2c1)/C(=C\c1ccc2c(c1)OCO2)NC(=O)c1ccco1,-6.34%,
CCCCC[C@H]1CN(C2CCCCC2)C(=O)[C@@H]1CC(=O)NCc1ccc(OC)cc1,-4.04%,
Cc1cc(OCc2cc(C(=O)NCc3cc(C(C)C)no3)no2)cc(C)c1Cl,,1000 nM (active)
O=C(Cc1nc2ccccc2[nH]c1=O)c1ccc(Cl)cc1,,2000 nM (active)

SMILES,"activation, negative = inhibition",Potency
O=C(/C=C/c1ccc2c(c1)OCO2)NCc1ccc(F)cc1,0.0512%,
O=C(CNC(=O)c1ccc2ccccc2c1)Nc1ncccc1O,10.7%,
CC(C)COC(=O)c1ccc(NC(=O)C2C3C=CC(C3)C2C(=O)O)cc1 (centres undefined),,2240 nM (active)
COc1cc(C(=O)OCC(=O)NC23CC4CC(CC(C4)C2)C3)cc(OC)c1OC,-5.87%,
COc1ccc(-c2noc(CN(C)S(=O)(=O)c3ccc(C)cc3)n2)cc1,8.74%,
COc1cccc(C(=O)Nc2nnc(S(=O)(=O)N3CCCCC3)s2)c1,3.53%,
COc1ccccc1-c1nc(SC)n[nH]1,0.474%,
COc1ccc(/C=N/NC(=O)c2ccc3c(c2)OCCO3)c(OC)c1,1.01%,
Cc1ccccc1-c1cc(C(=O)NCc2cccs2)n(CC2CC(c3cccnc3)=NO2)n1 (centres undefined),-2.65%,
CCCCc1ccc(NS(=O)(=O)c2cccc(C(=O)N3CCCN(C)CC3)c2)cc1,-0.577%,
O=C(NCCc1ccccc1)c1ccc2c(c1)N(Cc1ccccc1)CCS2,-2.68%,
Cc1ccc(S(=O)(=O)N2CCN(c3ncnc4ccccc34)CC2)cc1,-32%,
Cc1cccc(NC(=O)Nc2nnc(-c3ccccc3)o2)c1,-3.39%,
CC(C)C(NC(=O)c1c(F)cccc1F)C(=O)NCc1ccncc1 (centres undefined),-1.51%,
O=C(Nc1ccc(Cl)cc1)Nc1nnc(/C=C/c2ccccc2)s1,-6.47%,
O=C1COc2ccc(C(=O)CSc3ccc(Br)cc3)cc2N1,7.8%,
Cc1occc1-c1nnc(SCC(=O)NC2CCCCC2)o1,-0.222%,
Cc1nn2cc(-c3ccc(Cl)cc3)cnc2c1Br,,1120 nM (active)
Cc1ccccc1Nc1nc(N)nc(CSc2ccccc2)n1,,1410 nM (active)
O=C(O[C@@H]1[C@H](Cc2ccccc2)NS(=O)(=O)[C@H]2C[C@@H]3C=C[C@]12O3)c1ccccc1Br,-9.32%,
Cc1ccc(NC(=O)Nc2ccc3oc(C)nc3c2)cc1,,1580 nM (active)
Cc1ccc(NC(=O)Nc2ccccc2)c(Br)c1,,1780 nM (active)

SMILES,"activation, negative = inhibition",Potency
O=C(Cn1nnc(-c2ccccc2)n1)NC(=O)NC1CCCC1,-3.17%,
CN(C)c1ccnc(Nc2ccc(F)cc2)c1C#N,0.525%,
O=C(Cn1ncc(N2CCCC2)c(Br)c1=O)c1ccc(Cl)cc1,,1410 nM (active)
O=S(=O)(NC1CCCCC1)c1ccc(F)c2ccccc12,-10.5%,
CCCCc1ccc(NC(=S)N2CCCC(CO)C2)cc1 (centres undefined),,2820 nM (active)
O=C(c1ccc(F)cc1)N1CCCC(c2nc(-c3cccs3)no2)C1 (centres undefined),1.08%,
COc1ccc(OC)c(/C=C/C(=O)OCC(=O)Nc2ccc3c(c2)OCCO3)c1,8.75%,
Cc1cccc(NC(=O)Nc2ccc(OCc3ccccc3)cc2)n1,-0.949%,
CC1=NN(C(N)=S)C(=O)C1N=Nc1cc(Cl)ccc1Cl (centres undefined),-0.446%,
Cc1cc(/C=C2/C(=N)N3C(=NC2=O)SN=C3S(C)(=O)=O)c(C)n1-c1ccccc1,,3550 nM (active)
O=C(Oc1cccc(NC2=NS(=O)(=O)c3ccccc32)c1)c1ccncc1,1.05%,
O=C(NCCC1=CCCCC1)c1ccc(Cl)c([N+](=O)[O-])c1,3.78%,
O=C(CN(CC1CCCO1)C(=O)CNS(=O)(=O)c1ccc(F)cc1)NCc1ccco1 (centres undefined),-15.8%,
CCCNC(=O)CCc1c(C)nc2c(c(C)nn2-c2ccc(C)cc2)c1C,-3.89%,
CCn1c2ccc(F)cc2c2nnc(SCCN3CCOCC3)nc21,0.369%,
CC(C)c1ccc(NC(=S)NC2CC3C=CC2C3)cc1 (centres undefined),,2820 nM (active)
O=C(c1ccc(F)cc1)n1c(=S)nc2ccccn21,,891 nM (active)
CN(C(=O)CSc1nnc(-c2ccc3c(c2)OCO3)o1)C1CCS(=O)(=O)C1 (centres undefined),-4.13%,
CC(=O)Oc1ccc2c(=O)oc(-c3ccc([N+](=O)[O-])cc3)nc2c1,-3.36%,
COc1cc(/C=C2\SC(=O)NC2=O)ccc1OCc1ccc(Cl)nc1,-1.24% [at 1.84 µM],
Cc1ccccc1NC(=O)Cc1nc(COC(=O)c2ccc(C(F)(F)F)cc2)cs1,1.76%,
